How the values were obtained:
Settings in all cases: concentration: 1 μM, replicates: in singlicate; n = 1
HIPK3 = test system: HIPK3
HIPK4 = test system: HIPK4
HPK1 = test system: HPK1
HUNK = test system: HUNK
ICK = test system: ICK
IGF1R = test system: IGF1R
IKK-alpha = test system: T1, IKK-alpha
T1 construct: gene CHUK

IKK-beta = test system: T2, IKK-beta
T2 construct: gene IKBKB

IKK-epsilon = test system: T3, IKK-epsilon
T3 construct: gene IKBKE

INSRR = test system: INSRR
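Further: KINOMEscan kinase panel screen.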

Row | SMILES | %Inh (HIPK3) | %Inh (HIPK4) | %Inh (HPK1) | %Inh (HUNK) | %Inh (ICK) | %Inh (IGF1R) | %Inh (IKK-alpha) | %Inh (IKK-beta) | %Inh (IKK-epsilon) | %Inh (INSRR)
1 | Nc1ncnc2c1ncn2-c1cccc(F)c1 [SKF-97560] | 14% | 6% | 23% | 10% | 6% | 1% | 13% | 19% | 23% | 0%
2 | Nc1ncnc2c1ncn2-c1cccc2ccccc12 [SKF-97184] | 0% | 7% | 2% | 45% | 0% | 0% | 16% | 3% | 0% | 0%
3 | Cc1cc(Nc2nc(-c3cccc(C)n3)nc3ccccc23)ccn1 [GW872411] | 0% | 0% | 0% | 28% | 0% | 0% | 0% | 0% | 0% | 0%
4 | COc1cc2ncn(-c3cc(OCCCc4ccccc4)c(C(N)=O)s3)c2cc1OC [GSK205189] | 0% | 60% | 28% | 0% | 0% | 13% | 0% | 0% | 14% | 3%

— paper PMC5540273 (PLoS ONE, 2017)
